Holding throughout (experiment): log2 fold change, soluble protein after heating vs DMSO (PISA); higher = thermal stabilisation; K562 cells, 10 uM, 30 min; active = over 0.2 and 3.5 SD of the protein, either way, in both replicates (recomputed)
Compound in one test: Cc1ccc(NC(=O)c2ccc(CN3CC[C@H](N(C)C)C3)c(C(F)(F)F)c2)cc1Nc1nccc(-c2cncnc2)n1 [bafetinib]
The method in brief:
(§1)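 Thermal stability values are relative to control samples and come from duplicates. They are expressed as log2 fold changes. For measurement, K562 cells (2×10^6 cells/mL) received 10 μM compound for 30 min, and aliquots were heated for 3 min over 48°C-58°C, pooled, and extracted at 4°C in PBS with 0.5% NP-40. Soluble protein, the supernatant after 21,000xg for 90 min, was quantified by TMTpro 16plex LC-MS/MS with equalised channel sums.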

Compound in test [1]: Cc1cccc(CC(=O)N2CCc3c2ccc(-c2cn(C)c4ncnc(N)c24)c3F)n1
The method in brief: as §1

Compound in a further test: Cc1cn(-c2cc(NC(=O)c3ccc(C)c(Nc4nccc(-c5cccnc5)n4)c3)cc(C(F)(F)F)c2)cn1 [nilotinib]
Summed up: as §1

Compound in test [2]: Cc1nc(Nc2n[nH]c3c2CN(C(=O)N[C@H](CN(C)C)c2ccccc2)C3(C)C)c2sccc2n1
The method in brief: as §1

Compound in the next test: Cc1nc(Nc2ncc(C(=O)Nc3c(C)cccc3Cl)s2)cc(N2CCN(CCO)CC2)n1 [dasatinib]
The method in brief: as §1

Compound in test [3]: Cc1ncc(-c2ccnc(Nc3ccc(S(C)(=O)=O)cc3)n2)n1C(C)C
The method in brief:
as §1

Compound in test [4]: Cn1cc(-c2ccc3c(c2)CCN3C(=O)Cc2cccc(C(F)(F)F)c2)c2c(N)ncnc21
Summed up:
as §1

Compound in test [5]: Cn1cc(-c2ccc3nnc(C(F)(F)c4ccc5ncccc5c4)n3n2)cn1
The method in brief: as §1

Compound in a further test: Cn1cncc1[C@@](N)(c1ccc(Cl)cc1)c1ccc2c(c1)c(-c1cccc(Cl)c1)cc(=O)n2C [tipifarnib]
Summed up: as §1

Compound in a further test: FC(F)(F)c1ccc(/C=C/c2nc(COc3ccc(CCCCn4ccnn4)cc3)co2)cc1 [mubritinib]
Summed up: as §1

The full data set covers some 7,900 targets. This sample favours those with a hit. About 0.6% of all pairs of compound and target were hits. Unmarked numbers belong to inactive results.

Chain of UniProt P13807 (P13807 whole entry, looked up): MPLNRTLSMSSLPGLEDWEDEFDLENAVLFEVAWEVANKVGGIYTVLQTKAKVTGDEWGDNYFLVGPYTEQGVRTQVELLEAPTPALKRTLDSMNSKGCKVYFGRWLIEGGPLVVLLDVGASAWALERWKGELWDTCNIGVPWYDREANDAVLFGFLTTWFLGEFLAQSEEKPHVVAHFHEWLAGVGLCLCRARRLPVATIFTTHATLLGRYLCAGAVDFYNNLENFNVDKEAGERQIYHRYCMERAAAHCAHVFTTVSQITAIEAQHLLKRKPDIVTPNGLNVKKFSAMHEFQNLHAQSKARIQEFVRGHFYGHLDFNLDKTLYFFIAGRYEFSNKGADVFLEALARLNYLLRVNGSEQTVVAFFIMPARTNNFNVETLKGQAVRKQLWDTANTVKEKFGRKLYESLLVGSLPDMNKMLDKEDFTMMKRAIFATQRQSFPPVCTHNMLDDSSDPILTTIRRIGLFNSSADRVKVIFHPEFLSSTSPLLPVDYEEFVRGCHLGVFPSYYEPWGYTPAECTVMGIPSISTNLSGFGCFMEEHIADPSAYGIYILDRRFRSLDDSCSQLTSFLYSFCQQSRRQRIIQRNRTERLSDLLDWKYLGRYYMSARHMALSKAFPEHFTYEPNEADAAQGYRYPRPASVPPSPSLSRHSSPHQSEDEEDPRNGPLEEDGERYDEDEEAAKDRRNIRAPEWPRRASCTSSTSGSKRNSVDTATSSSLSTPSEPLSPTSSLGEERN
Chain of UniProt Q658Y4 (Q658Y4 whole entry, looked up): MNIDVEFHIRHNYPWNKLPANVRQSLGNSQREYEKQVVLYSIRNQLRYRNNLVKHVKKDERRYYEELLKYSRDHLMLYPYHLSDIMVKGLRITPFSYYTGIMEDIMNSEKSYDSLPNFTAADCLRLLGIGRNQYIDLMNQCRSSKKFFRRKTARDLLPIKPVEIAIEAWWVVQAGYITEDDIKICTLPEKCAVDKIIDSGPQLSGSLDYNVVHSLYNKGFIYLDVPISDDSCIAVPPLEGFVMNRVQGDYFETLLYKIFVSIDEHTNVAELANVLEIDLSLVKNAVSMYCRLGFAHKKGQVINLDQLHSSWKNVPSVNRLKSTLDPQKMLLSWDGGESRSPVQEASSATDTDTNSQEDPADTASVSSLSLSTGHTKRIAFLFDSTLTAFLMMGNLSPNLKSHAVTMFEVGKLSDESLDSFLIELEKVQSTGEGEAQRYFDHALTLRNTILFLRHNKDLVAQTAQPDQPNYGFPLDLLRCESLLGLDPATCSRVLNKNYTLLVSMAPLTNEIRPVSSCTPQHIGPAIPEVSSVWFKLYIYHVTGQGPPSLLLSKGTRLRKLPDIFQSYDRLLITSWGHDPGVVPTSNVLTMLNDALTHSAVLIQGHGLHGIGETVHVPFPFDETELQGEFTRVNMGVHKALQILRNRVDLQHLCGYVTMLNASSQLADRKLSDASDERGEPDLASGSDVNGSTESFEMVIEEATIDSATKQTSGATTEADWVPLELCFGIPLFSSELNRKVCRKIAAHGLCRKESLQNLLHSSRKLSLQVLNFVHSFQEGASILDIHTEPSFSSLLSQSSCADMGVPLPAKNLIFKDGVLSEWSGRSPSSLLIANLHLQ
Chain of UniProt Q02790 (Q02790 whole entry, looked up): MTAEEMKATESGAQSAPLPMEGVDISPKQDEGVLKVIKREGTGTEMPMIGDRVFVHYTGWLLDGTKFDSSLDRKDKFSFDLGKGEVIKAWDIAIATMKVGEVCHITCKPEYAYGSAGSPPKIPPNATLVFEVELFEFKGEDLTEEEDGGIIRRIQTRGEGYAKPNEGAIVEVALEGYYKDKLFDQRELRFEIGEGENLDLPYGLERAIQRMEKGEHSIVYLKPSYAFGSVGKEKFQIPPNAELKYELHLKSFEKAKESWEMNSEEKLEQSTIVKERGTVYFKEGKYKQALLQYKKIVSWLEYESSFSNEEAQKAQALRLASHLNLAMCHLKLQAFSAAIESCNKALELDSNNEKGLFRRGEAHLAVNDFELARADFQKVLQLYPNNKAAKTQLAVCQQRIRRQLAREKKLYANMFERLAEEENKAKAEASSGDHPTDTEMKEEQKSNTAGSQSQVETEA
Chain of UniProt Q9Y692 (Q9Y692 whole entry, looked up): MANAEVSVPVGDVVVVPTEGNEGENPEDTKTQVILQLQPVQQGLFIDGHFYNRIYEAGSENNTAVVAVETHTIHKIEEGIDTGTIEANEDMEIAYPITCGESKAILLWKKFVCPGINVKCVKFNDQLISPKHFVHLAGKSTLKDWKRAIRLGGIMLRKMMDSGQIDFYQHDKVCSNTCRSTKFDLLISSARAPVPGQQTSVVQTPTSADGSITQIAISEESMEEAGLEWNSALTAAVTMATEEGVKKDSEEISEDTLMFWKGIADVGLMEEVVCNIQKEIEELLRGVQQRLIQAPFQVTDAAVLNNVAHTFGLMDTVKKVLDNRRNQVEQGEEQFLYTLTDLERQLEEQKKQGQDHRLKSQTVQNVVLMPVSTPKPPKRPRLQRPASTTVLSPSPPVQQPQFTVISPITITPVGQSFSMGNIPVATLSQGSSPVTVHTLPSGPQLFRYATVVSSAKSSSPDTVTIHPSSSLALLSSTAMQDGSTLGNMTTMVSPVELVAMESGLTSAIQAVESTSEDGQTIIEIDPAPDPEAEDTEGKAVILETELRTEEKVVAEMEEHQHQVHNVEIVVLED
Chain of UniProt O00458 (O00458 whole entry, looked up): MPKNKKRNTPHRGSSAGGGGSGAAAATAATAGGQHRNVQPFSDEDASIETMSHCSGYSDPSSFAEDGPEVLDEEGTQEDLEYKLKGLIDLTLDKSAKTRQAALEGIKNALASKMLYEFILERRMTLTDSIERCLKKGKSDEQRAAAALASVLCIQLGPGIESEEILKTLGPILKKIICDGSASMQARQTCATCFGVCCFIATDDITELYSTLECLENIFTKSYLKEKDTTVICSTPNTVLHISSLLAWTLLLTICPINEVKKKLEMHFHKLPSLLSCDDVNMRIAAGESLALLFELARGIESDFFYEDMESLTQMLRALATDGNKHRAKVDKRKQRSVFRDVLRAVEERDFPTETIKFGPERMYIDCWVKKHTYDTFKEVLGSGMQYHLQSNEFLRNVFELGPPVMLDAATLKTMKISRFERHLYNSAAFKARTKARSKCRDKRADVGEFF
Chain of UniProt Q9NRD1 (Q9NRD1 whole entry, looked up): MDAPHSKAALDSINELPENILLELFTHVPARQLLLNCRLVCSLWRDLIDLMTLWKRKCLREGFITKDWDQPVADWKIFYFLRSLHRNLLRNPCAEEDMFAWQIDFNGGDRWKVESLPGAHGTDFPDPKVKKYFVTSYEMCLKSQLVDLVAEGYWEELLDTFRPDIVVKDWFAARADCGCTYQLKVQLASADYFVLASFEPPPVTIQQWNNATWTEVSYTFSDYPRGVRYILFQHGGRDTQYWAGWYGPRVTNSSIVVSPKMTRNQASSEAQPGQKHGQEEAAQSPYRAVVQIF
Chain of UniProt P22570 (P22570 whole entry, looked up): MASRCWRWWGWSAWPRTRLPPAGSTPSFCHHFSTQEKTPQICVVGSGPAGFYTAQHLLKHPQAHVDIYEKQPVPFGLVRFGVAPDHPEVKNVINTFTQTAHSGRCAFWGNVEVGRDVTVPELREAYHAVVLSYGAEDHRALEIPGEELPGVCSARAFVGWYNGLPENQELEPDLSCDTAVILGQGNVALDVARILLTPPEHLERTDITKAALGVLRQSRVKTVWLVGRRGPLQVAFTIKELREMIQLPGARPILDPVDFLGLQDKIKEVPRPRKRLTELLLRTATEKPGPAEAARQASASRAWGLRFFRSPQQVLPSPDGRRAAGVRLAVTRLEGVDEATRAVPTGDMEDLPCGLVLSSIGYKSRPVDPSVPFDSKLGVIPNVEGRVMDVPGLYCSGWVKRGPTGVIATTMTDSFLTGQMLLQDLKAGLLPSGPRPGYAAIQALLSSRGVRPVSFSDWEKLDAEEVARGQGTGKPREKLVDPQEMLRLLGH
Chain of UniProt Q9H4A6 (Q9H4A6 whole entry, looked up): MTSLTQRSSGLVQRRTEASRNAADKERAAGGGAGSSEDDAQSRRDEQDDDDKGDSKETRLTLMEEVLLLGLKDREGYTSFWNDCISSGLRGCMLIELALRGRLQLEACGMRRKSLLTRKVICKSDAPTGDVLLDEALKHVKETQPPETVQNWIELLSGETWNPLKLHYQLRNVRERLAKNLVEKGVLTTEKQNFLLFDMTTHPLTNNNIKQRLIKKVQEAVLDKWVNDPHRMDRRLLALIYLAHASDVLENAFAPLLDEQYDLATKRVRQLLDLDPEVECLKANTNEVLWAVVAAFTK
Chain of UniProt Q969S8 (Q969S8 whole entry, looked up): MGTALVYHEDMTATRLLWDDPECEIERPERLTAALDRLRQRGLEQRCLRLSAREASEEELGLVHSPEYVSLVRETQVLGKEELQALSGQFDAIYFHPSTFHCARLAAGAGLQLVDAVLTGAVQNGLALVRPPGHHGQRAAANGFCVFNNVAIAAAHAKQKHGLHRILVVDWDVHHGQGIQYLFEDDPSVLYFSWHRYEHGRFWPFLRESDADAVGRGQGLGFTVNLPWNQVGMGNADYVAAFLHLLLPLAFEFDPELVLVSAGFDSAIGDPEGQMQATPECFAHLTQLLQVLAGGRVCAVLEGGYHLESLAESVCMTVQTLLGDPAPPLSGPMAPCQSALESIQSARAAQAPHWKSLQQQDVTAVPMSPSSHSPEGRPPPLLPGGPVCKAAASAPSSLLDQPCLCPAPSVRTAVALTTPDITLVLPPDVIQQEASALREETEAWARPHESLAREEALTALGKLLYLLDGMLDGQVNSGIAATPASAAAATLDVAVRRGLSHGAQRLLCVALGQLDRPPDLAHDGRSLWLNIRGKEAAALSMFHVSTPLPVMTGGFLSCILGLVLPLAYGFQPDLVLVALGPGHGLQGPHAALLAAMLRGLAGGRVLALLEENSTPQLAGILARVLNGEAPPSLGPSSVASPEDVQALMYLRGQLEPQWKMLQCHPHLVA

In the case of HTATIP2 isoform 3 (UniProt Q9BUP3), the log2 fold change in the test with bafetinib was -0.143; in test [1], -0.016; in the test with nilotinib, 0.116; in test [2], -0.056; with dasatinib, -0.046; in [3], -0.002. The log2 fold change in [4] is 0.031; in test [5] it was 0.067; with tipifarnib it was 0.106; with mubritinib it was -0.063.

For the target ICAM1 (UniProt P05362), the log2 fold change with bafetinib was 0.031; in test [1], -0.024; with nilotinib it was 0.055; in test [2], 0.051; in the test with dasatinib it was -0.01; in test [3] it was -0.019. Further, the log2 fold change in [4] is 0.048; in [5], -0.006; with tipifarnib, 0.019; with mubritinib it was 0.046.

On to FAM91A1 (UniProt Q658Y4), for which the log2 fold change in the test with bafetinib is -0.01; in test [1] it was 0.07; with nilotinib it was -0.007; in [2], 0.073; in the test with dasatinib, -0.048; in [3] it was 0.01. The log2 fold change is 0.021 in [4], -0.015 in test [5], -0.004 in the test with tipifarnib and 0.052 with mubritinib.

For the target GPD1 (UniProt P21695), the log2 fold change with bafetinib is -0.171; in [1] it was -0.123; in the test with nilotinib it was -0.104; in test [2], 0.054; with dasatinib it was 0.061; in [3], -0.017. Also, the log2 fold change in test [4] is 0.238; in test [5], 0.163; with tipifarnib, 0.057; with mubritinib it was 0.045.

Consider HIC2 (UniProt Q96JB3), for which the log2 fold change with bafetinib is 0.065; in [1] it was 0.006; in the test with nilotinib it was 0.075; in [2] it was -0.446 (active); in the test with dasatinib, 0.071; in test [3] it was -0.181. The log2 fold change in test [4] was -0.124; in test [5], -0.032; with tipifarnib it was -0.051; in the test with mubritinib it was -0.051.

For the target FDXR isoform 7 (UniProt P22570), the log2 fold change with bafetinib was -0.012; in [1], -0.162; in the test with nilotinib it was -0.031; in test [2], -0.015; with dasatinib it was -0.245; in test [3] it was -0.042. The log2 fold change in test [4] is -0.023; in test [5] it was 0.038; in the test with tipifarnib, -0.002; in the test with mubritinib, -0.643 (active).

For FBXO6 (UniProt Q9NRD1), the log2 fold change is 0.442 (active) in the test with bafetinib; 0.015 in test [1]; -0.118 with nilotinib; -0.004 in test [2]; -0.202 with dasatinib; 0.044 in test [3]. The log2 fold change was 0.047 in test [4], -0.021 in [5], -0.021 with tipifarnib and -0.038 with mubritinib.

As for GMEB1 (UniProt Q9Y692), the log2 fold change was -0.12 with bafetinib; -0.048 in test [1]; -0.04 with nilotinib; -0.036 in test [2]; -0.06 in the test with dasatinib; 0.001 in test [3]. Also, the log2 fold change in [4] was 0.019; in test [5], 0.044; with tipifarnib, -0.204; with mubritinib it was -0.03.

With HDAC10 (UniProt Q969S8), the log2 fold change is -0.255 in the test with bafetinib; -0.073 in test [1]; -0.118 in the test with nilotinib; -0.075 in test [2]; -0.027 in the test with dasatinib; -0.08 in test [3]. In addition, the log2 fold change is 0.071 in test [4], 0.001 in test [5], 0.046 in the test with tipifarnib and 0.116 with mubritinib.

In the case of GNAS (UniProt Q5JWF2), the log2 fold change with bafetinib is 0.129; in test [1], -0.001; with nilotinib it was 0.103; in test [2], -0.02; with dasatinib it was 0.064; in test [3], 0.005. For the same target, the log2 fold change in test [4] is 0.029; in test [5] it was 0.031; with tipifarnib, 0.005; with mubritinib, -0.035.

Regarding GYS1 (UniProt P13807), the log2 fold change with bafetinib was 0.107; in test [1], 0.011; with nilotinib, 0.237; in test [2], -0.18; in the test with dasatinib, 0.172; in [3] it was -0.036. Besides, the log2 fold change in [4] was -0.266; in test [5], -0.139; with tipifarnib, 0.147; in the test with mubritinib, 0.001.

Take GOLPH3 (UniProt Q9H4A6): the log2 fold change was 0.074 with bafetinib; 0.032 in test [1]; -0.021 with nilotinib; -0.015 in test [2]; -0.123 with dasatinib; -0.013 in test [3]. Moreover, the log2 fold change was 0.02 in test [4], -0.013 in test [5], -0.028 in the test with tipifarnib and 0.07 in the test with mubritinib.

Regarding GLUD1 (UniProt P00367), the log2 fold change with bafetinib is 0.25; in test [1], 0.012; with nilotinib, 0.382 (active); in test [2], 0.266 (active); in the test with dasatinib, 0.056; in test [3], -0.015. For the same target, the log2 fold change in test [4] was 0.173; in test [5], 0.04; with tipifarnib, 0.068; with mubritinib, 0.046.

In the case of IFRD1 (UniProt O00458), the log2 fold change was 0.118 in the test with bafetinib; -0.031 in test [1]; 0.165 with nilotinib; 0.056 in test [2]; 0.071 with dasatinib; 0.202 in test [3]. Also, the log2 fold change in test [4] is -0.011; in test [5], -0.005; with tipifarnib, 0.001; with mubritinib, 0.1.

FKBP4 (UniProt Q02790): the log2 fold change in the test with bafetinib was -0.014; in [1], 0.017; in the test with nilotinib it was -0.05; in test [2], -0.011; in the test with dasatinib, -0.114; in [3], 0.024. Moreover, the log2 fold change is 0.033 in test [4], -0.002 in test [5], -0.092 in the test with tipifarnib and 0.012 with mubritinib.
